{"source": "PubChem BioAssay (NCATS)", "key": {"[1]": {"assay": "Viability qHTS for spleen associated tyrosine kinase inhibitor (SYKi) drug resistant MV4-11 cells (AID 1963824); further: nearly all actives have a fitted effect of over 35% in size; further: potency means the concentration at half of the fitted maximal effect", "how_it_was_run": "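CellTiter-Glo luminescence, read 10 min after reagent addition, reports viability after a 72 hr compound exposure. Cells are an MV4-11 line made resistant to SYK inhibition, seeded at 500 per well onto compound-containing plates.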"}, "[2]": {"assay": "Cellular viability qHTS for adrenocortical cancer (ACC) cell line NCI-H295R (AID 1963990); further: nearly all actives have a fitted effect of over 60% in size; further: potency means the concentration at half of the fitted maximal effect", "how_it_was_run": "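IC50 and maximal efficacy derive from four-parameter logistic modelling of titration curves, with reads scaled between DMSO-only wells (0%) and doxorubicin hydrochloride (100% inhibition). Compounds spanned up to 46 uM over 48 h.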"}, "[3]": {"assay": "Quantitative highthroughput screen to assess conditional lethalithy of NOMO1 cells grown in RPMI1640 with untreated serum (RPMI+s) (AID 1963876); further: nearly all actives have a fitted effect of over 35% in size", "how_it_was_run": "(§1)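 Each medium arm—HPLM with 10% dialyzed FBS, or RPMI1640 with 5 mM glucose and 10% untreated or dialyzed FBS—was screened against an 11-point, 3-fold compound titration for 48 h at 37 °C, with CellTiter-Glo luminescence as endpoint.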"}, "[4]": {"assay": "Quantitative highthroughput screen to assess conditional lethalithy of NOMO1 cells grown in RPMI1640 with dialyzed fetal bovine serum (RPMI+ds) (AID 1963877)", "how_it_was_run": "as §1"}, "[5]": {"assay": "Quantitative highthroughput screen to assess conditional lethalithy of NOMO1 cells grown in Human Plasma-Like Medium with dialyzed fetal bovine serum (HPLM+ds) (AID 1963878)", "how_it_was_run": "as §1"}}, "note": "Records with an inconclusive call do not appear. The source made the active and inactive calls. The call rests on the fitted dose curve; in most records, active means well fitted curve in the direction sought with a large enough effect; inconclusive means small, poorly fitted or top-dose-only effect, or another doubt; inactive means no such curve, though single readings can be large; an effect the other way counts as inactive or inconclusive.", "data": [{"smiles": "C#Cc1cccc(Nc2ncnc3cc4c(cc23)OCCOCCOCCO4)c1", "values": [{"measurement": "Potency", "setting": "[1]", "value": "18.6 µM (active)"}, {"measurement": "Potency", "setting": "[2]", "value": "11.2 µM (active)"}]}, {"smiles": "CCCCCCCCCCCCCCNCCO", "values": [{"measurement": "Potency", "setting": "[1]", "value": "16.8 µM (active)"}, {"measurement": "Potency", "setting": "[2]", "value": "23.1 µM (active)"}]}, {"smiles": "O=C(N/N=C/c1ccc([N+](=O)[O-])o1)c1ccc(O)cc1", "values": [{"measurement": "Potency", "setting": "[1]", "value": "16.8 µM (active)"}, {"measurement": "Potency", "setting": "[2]", "value": "7.31 µM (active)"}]}, {"smiles": "CC(C)[C@H]1C(=O)N[C@@H](CCCN=C(N)N)C(=O)NCC(=O)N[C@@H](CC(=O)O)C(=O)N[C@H](Cc2ccccc2)C(=O)N1C", "values": [{"measurement": "Potency", "setting": "[1]", "value": "inactive"}, {"measurement": "Potency", "setting": "[2]", "value": "inactive"}]}, {"smiles": "Cc1ccc2nc(N)[nH]c(=O)c2c1Sc1ccncc1", "values": [{"measurement": "Potency", "setting": "[1]", "value": "4.61 µM (active)"}, {"measurement": "Potency", "setting": "[2]", "value": "inactive"}]}, {"smiles": "CCOC(=O)[C@H](CCc1ccccc1)N[C@@H](C)C(=O)N(CC(=O)O)C1Cc2ccccc2C1", "values": [{"measurement": "Potency", "setting": "[1]", "value": "inactive"}, {"measurement": "Potency", "setting": "[2]", "value": "inactive"}]}, {"smiles": "CN(C)CCOC1=Cc2ccccc2Sc2ccc(Cl)cc21", "values": [{"measurement": "Potency", "setting": "[1]", "value": "15 µM (active)"}, {"measurement": "Potency", "setting": "[2]", "value": "20.6 µM (active)"}]}, {"smiles": "O=C(NOCC(O)CO)c1cc(Br)c(F)c(F)c1Nc1ccc(I)cc1F", "note": "(configuration not stated)", "values": [{"measurement": "Potency", "setting": "[1]", "value": "0.59 µM (active)"}, {"measurement": "Potency", "setting": "[2]", "value": "15.8 µM (active)"}]}, {"smiles": "CC1(C)CC[C@]2(C(=O)O)CC[C@]3(C)C(=CC[C@@H]4[C@@]5(C)C[C@@H](O)[C@H](O)C(C)(C)[C@@H]5CC[C@]43C)[C@@H]2C1", "values": [{"measurement": "Potency", "setting": "[1]", "value": "18.6 µM (active)"}, {"measurement": "Potency", "setting": "[2]", "value": "inactive"}]}, {"smiles": "C[C@@H](O)[C@H](N)C(=O)O", "values": [{"measurement": "Potency", "setting": "[1]", "value": "inactive"}, {"measurement": "Potency", "setting": "[2]", "value": "inactive"}]}, {"smiles": "O=C(NOCC(O)CO)c1ccc(F)c(F)c1Nc1ccc(I)cc1F", "note": "(configuration not stated)", "values": [{"measurement": "Potency", "setting": "[1]", "value": "0.148 µM (active)"}, {"measurement": "Potency", "setting": "[2]", "value": "inactive"}]}, {"smiles": "CO[C@H]1C[C@@H]2CC[C@@H](C)[C@@](O)(O2)C(=O)C(=O)N2CCCC[C@@H]2C(=O)O[C@H]([C@H](C)C[C@@H]2CC[C@H](OP(C)(C)=O)[C@H](OC)C2)CC(=O)[C@H](C)C=C(C)[C@@H](O)[C@@H](OC)C(=O)[C@H](C)C[C@H](C)C=CC=CC=C1C", "values": [{"measurement": "Potency", "setting": "[3]", "value": "inactive"}, {"measurement": "Potency", "setting": "[4]", "value": "inactive"}]}, {"smiles": "CN(C)[C@@H]1C(=O)C(C(N)=O)=C(O)[C@@]2(O)C(=O)C3=C(O)c4c(O)ccc(Cl)c4[C@@H](O)[C@H]3C[C@@H]12", "values": [{"measurement": "Potency", "setting": "[1]", "value": "8.41 µM (active)"}, {"measurement": "Potency", "setting": "[2]", "value": "inactive"}]}, {"smiles": "CCc1c(C(=O)NNC(=O)[C@@H](O)c2cc(F)cc(F)c2)ccc(O)c1C", "values": [{"measurement": "Potency", "setting": "[1]", "value": "9.2 µM (active)"}, {"measurement": "Potency", "setting": "[2]", "value": "inactive"}]}, {"smiles": "COC(=O)C1=CO[C@@H](O)[C@@H]2C(CO)=CC[C@@H]12", "values": [{"measurement": "Potency", "setting": "[3]", "value": "inactive"}, {"measurement": "Potency", "setting": "[4]", "value": "inactive"}]}, {"smiles": "CC(=O)Oc1ccc2c(c1)CC[C@@H]1[C@@H]2CC[C@]2(C)[C@@H](O)CC[C@@H]12", "values": [{"measurement": "Potency", "setting": "[1]", "value": "15 µM (active)"}, {"measurement": "Potency", "setting": "[2]", "value": "18.4 µM (active)"}]}, {"smiles": "Cc1cc2cc(Oc3ccnc(Nc4cccc(CS(=O)(=O)NCCN(C)C)c4)n3)ccc2[nH]1", "values": [{"measurement": "Potency", "setting": "[1]", "value": "1.86 µM (active)"}, {"measurement": "Potency", "setting": "[2]", "value": "25.1 µM (active)"}]}, {"smiles": "CC(C)n1ncnc1-c1cn2c(n1)-c1ccc(O[C@@H](C)C(N)=O)cc1OCC2", "values": [{"measurement": "Potency", "setting": "[1]", "value": "4.68 µM (active)"}, {"measurement": "Potency", "setting": "[2]", "value": "0.631 µM (active)"}]}, {"smiles": "C[C@H]1C[C@@H]2[C@@H]([C@@H](O)C[C@@]3(C)[C@H]2CC[C@]3(O)C(=O)CO)[C@@]2(C)C=CC(=O)C=C12", "values": [{"measurement": "Potency", "setting": "[3]", "value": "inactive"}, {"measurement": "Potency", "setting": "[4]", "value": "inactive"}, {"measurement": "Potency", "setting": "[5]", "value": "inactive"}]}, {"smiles": "CCCCCN=C(N)N/N=C/c1c[nH]c2ccc(OC)cc12", "values": [{"measurement": "Potency", "setting": "[1]", "value": "2.66 µM (active)"}, {"measurement": "Potency", "setting": "[2]", "value": "23.1 µM (active)"}]}, {"smiles": "O=C(OCCOCCO)c1ccccc1Nc1cccc(C(F)(F)F)c1", "values": [{"measurement": "Potency", "setting": "[1]", "value": "14.6 µM (active)"}, {"measurement": "Potency", "setting": "[2]", "value": "25.9 µM (active)"}]}, {"smiles": "COc1ccc2[nH]c(S(=O)Cc3ncc(C)c(OC)c3C)nc2c1", "note": "(configuration not stated)", "values": [{"measurement": "Potency", "setting": "[1]", "value": "1.64 µM (active)"}, {"measurement": "Potency", "setting": "[2]", "value": "inactive"}]}, {"smiles": "N#C/C(=C(/N)Sc1ccc(N)cc1)c1ccccc1C(F)(F)F", "values": [{"measurement": "Potency", "setting": "[1]", "value": "7.42 µM (active)"}, {"measurement": "Potency", "setting": "[2]", "value": "inactive"}]}, {"smiles": "CCc1ccc(C=C2SC(=S)NC2=O)cc1", "values": [{"measurement": "Potency", "setting": "[3]", "value": "inactive"}]}, {"smiles": "O=c1cc(-c2ccccc2)oc2ccccc12", "values": [{"measurement": "Potency", "setting": "[1]", "value": "21.5 µM (active)"}, {"measurement": "Potency", "setting": "[2]", "value": "inactive"}]}, {"smiles": "CC[N+]1(CC)CCC(=C(c2ccccc2)c2ccccc2)C1C", "note": "(configuration not stated)", "values": [{"measurement": "Potency", "setting": "[1]", "value": "8.2 µM (active)"}, {"measurement": "Potency", "setting": "[2]", "value": "inactive"}]}, {"smiles": "O=C(/C=C/c1ccccc1)NCCO", "values": [{"measurement": "Potency", "setting": "[1]", "value": "inactive"}, {"measurement": "Potency", "setting": "[2]", "value": "14.6 µM (active)"}]}, {"smiles": "CCc1cc(S(=O)(=O)O)c2cc(C(C)C)cccc1-2", "values": [{"measurement": "Potency", "setting": "[1]", "value": "inactive"}, {"measurement": "Potency", "setting": "[2]", "value": "inactive"}]}, {"smiles": "CN(C)CCOc1ccc(-c2nc(-c3ccc4c(c3)CCC4=NO)c(-c3ccncc3)[nH]2)cc1", "values": [{"measurement": "Potency", "setting": "[3]", "value": "inactive"}]}, {"smiles": "CN(C(=O)CN(CCO)CC(=O)N(C)C(C)(C)Cc1ccccc1)C(C)(C)Cc1ccccc1", "values": [{"measurement": "Potency", "setting": "[1]", "value": "9.44 µM (active)"}, {"measurement": "Potency", "setting": "[2]", "value": "23.1 µM (active)"}]}, {"smiles": "CC[C@H]1OC(=O)[C@H](C)[C@@H](O[C@H]2C[C@@](C)(OC)[C@@H](O)[C@H](C)O2)[C@H](C)[C@@H](O[C@@H]2O[C@H](C)C[C@H](N(C)C)[C@@H]2O)[C@](C)(O)C[C@@H](C)CN(C)[C@H](C)[C@@H](O)[C@]1(C)O", "values": [{"measurement": "Potency", "setting": "[3]", "value": "inactive"}, {"measurement": "Potency", "setting": "[4]", "value": "inactive"}, {"measurement": "Potency", "setting": "[5]", "value": "inactive"}]}]}
